Rows were chosen to be rich in hits. Some 3.7% of all compounds tested hit in one or more screens of this group.
PLK1 PBD block: blocks phosphopeptide binding to human PLK1 polo-box domain; P53350; Plk1 PBD binding of FITC phosphopeptide, fluorescence polarization; Potency, µM, inactives show max response, negative = inhibition, hits mostly inhibitors; actives 2.8% (n = 360,000); AID 720504; further: potency means the concentration at half of the fitted maximal effect; series mostly up to about 57 µM; on the % scale 0 is the no-effect control and ±100 the full control effect; nearly all actives have a fitted effect of over 65% in size
FEN1 inhibitor: blocks human flap endonuclease 1 | AID 588795 | Recombinant FEN1 flap cleavage, fluorescence, 15 min | Potency, µM (doses to about 114 µM), without a hit: top-dose activity change, negative = inhibition, actives largely listed as inhibitors | P39748 | actives 0.35% (n = 390,000); further: potency means the concentration at half of the fitted maximal effect; on the % scale 0 is the no-effect control and ±100 the full control effect; nearly all actives have a fitted effect of over 65% in size
Target sequence (P39748 whole entry, looked up): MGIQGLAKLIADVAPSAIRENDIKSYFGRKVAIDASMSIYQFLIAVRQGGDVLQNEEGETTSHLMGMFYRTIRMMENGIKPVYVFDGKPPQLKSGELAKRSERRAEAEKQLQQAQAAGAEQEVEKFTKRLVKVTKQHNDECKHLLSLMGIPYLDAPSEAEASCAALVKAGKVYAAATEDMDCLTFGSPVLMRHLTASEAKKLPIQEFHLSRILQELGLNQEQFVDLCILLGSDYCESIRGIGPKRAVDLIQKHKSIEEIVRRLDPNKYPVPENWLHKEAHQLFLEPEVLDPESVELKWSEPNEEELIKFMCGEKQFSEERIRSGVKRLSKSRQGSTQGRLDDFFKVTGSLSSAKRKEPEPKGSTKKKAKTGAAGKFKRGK
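Recombinant FEN1 (10 nM) was preincubated with pin-transferred compounds for 15 min at room temperature, then flap DNA substrate (50 nM final) was added. Plates were read at 0 and 15 min, and normalized concentration–response data were fitted to a four-parameter Hill equation.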
TCR act: activators of T cell receptors; 330,000 tested, under 10 active; Potency, µM (doses to about 9.22 µM), for the others: top-dose activation of IL-2 secretion, most hits filed as activators; AID 504894; primary human leukocytes, anti-CD3, IL-2 HTRF, 48 h; further: % of control where 0% means no effect
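HTRF read-out of IL-2 secretion: europium cryptate donor excited at 320nm, d2 acceptor emission at 665nm. Cells were primary human leukocytes incubated 48 hr with compounds and a-CD3 beads, supplying TCR signal only.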
VDR inh: blocks the human vitamin D receptor; P11473; VDR-SRC2-3 peptide fluorescence polarization, 2 h; Potency, µM, inactives show max response, negative = inhibition, usual class: inhibitors; actives 0.93% (n = 400,000); AID 504847; further: potency means the concentration at half of the fitted maximal effect; on the % scale 0 is the no-effect control and ±100 the full control effect
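Signal is fluorescence polarization, reporting how far test compounds block the interaction of VDR with the SRC2-3 coregulator peptide after a 2 h room-temperature incubation.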
PI5P4Ka inh: inhibitors of human PI5P4K alpha. P48426. PI5P4Kalpha enzyme, ADP-Glo luminescence, 60 min; active compounds read low. max response, %. actives 1.2% (n = 330,000). AID 652105; active means max response of -50% or lower; inconclusive means between -30% and -50%; inactive means -30% or higher; further: value at the top dose of about 77 µM; on the % scale 0 is the no-effect control and ±100 the full control effect
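ADP-Glo luminescence end-point after a 60 min room-temperature kinase reaction. PI5P4Kalpha and substrate in HEPES pH 7.4 buffer with EGTA, 0.1% CHAPS and 5% DMSO; ATP at 5 microM final.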
WRN helicase inh: blocks human WRN helicase; Q14191; WRN helicase unwinding, fluorescent forked duplex, kinetic; Potency, µM (series often up to 114 µM), for inactives: top-dose activity change, negative = inhibition, actives largely listed as inhibitors; actives 0.46% (n = 360,000); further: potency means the concentration at half of the fitted maximal effect; on the % scale 0 is the no-effect control and ±100 the full control effect; nearly all actives have a fitted effect of over 55% in size
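Primary qHTS, 1536-well format. 20 nM WRN + compound, 15 min RT; start with 100 nM forked fluorophore/quencher duplex, 2 mM ATP (final); kinetic read ex 525/em 598 nm.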
The depositor's hits bear a star; ? = inconclusive; . = no result shown; [ ] = remark or other dose. Unless noted, the call rests on the fitted dose curve; in most records, active means well fitted curve in the direction sought with a large enough effect; inconclusive means small, poorly fitted or top-dose-only effect, or another doubt; inactive means no such curve, though single readings can be large; an effect the other way counts as inactive or inconclusive.

SMILES | PLK1 PBD block | FEN1 inhibitor | TCR act | VDR inh | PI5P4Ka inh | WRN helicase inh
O=C(O)CCCCCN1C(=O)/C(=C\c2ccc(-c3ccc(Cl)cc3)o2)SC1=S | -15% | 4% | 13% | 8% | 2 | -9%[11.6 µM]
CCCc1cc(C(N)=O)c(NC(=O)c2ccoc2C)s1 | 30µM* | -32% | . | -5% | . | -30%
Cc1cc(NC(=O)c2ccc([N+](=O)[O-])cc2)no1 | 21µM* | 5% | . | ? | -12 | -14%
CC[C@@H](C)[C@@H](O)[C@H](C)C(=O)[C@H](C)/C=C(\C)C[C@H](C)[C@@H]1OC(=O)[C@H]1CC | . | . | . | -11% | . | .
COc1cccc(OC)c1C(=O)Nc1nnc(-c2cccs2)s1 | 17µM* | -6% | 5% | 14% | -16 | -1%
CCCC(C(=O)NCC1CCCO1)N(Cc1ccco1)C(=O)CNS(=O)(=O)c1ccc(F)cc1 (configuration not stated) | 15µM* | -8% | -3% | -13% | -29 | 7%
CC(=O)Nc1ccc(NC(=O)C(C)c2cccc(C(=O)c3ccccc3)c2)cc1 (configuration not stated) | -3% | 1% | -4%[46.1 µM] | 2% | -3 | -1%
CCOC(=O)C1(C)NC(c2ccc(OC)c(OC)c2)C2C(=O)N(c3cccc(C(C)=O)c3)C(=O)C21 (configuration not stated) | 1% | . | . | . | 3 | -5%
CC(C)N(C(=O)Nc1ccc2nsnc2c1)C(C)C | 13µM* | ? | -2% | 14µM* | ? | ?
Cc1ccc(S(=O)(=O)NNC(=O)c2ccc(C(=O)N(c3ccccc3)c3ccccc3)cc2)cc1 | . | -6% | . | . | . | .
O=C(N/N=C/c1cc(O)ccc1Br)c1cccnc1 | -6% | -7% | -2% | -4% | 0 | -13%
O=C(/C=C/c1ccco1)NCC1OCCc2ccccc21 (configuration not stated) | ? | ? | -3% | -9% | -70* | 56µM*
Cc1ccccc1S(=O)(=O)NC(=O)C1(C)CCN1C(=O)C(C)(C)c1ccccc1 (configuration not stated) | 1% | . | . | . | -5 | 4%
CC(O)CNCc1ccc(Cl)cc1Cl (configuration not stated) | -7% | 0% | 0% | -16% | -1 | -1%
CCOC(=O)c1[nH]c2c(c1C)C(=O)CC(c1ccco1)C2 (configuration not stated) | -25% | ? | 0% | -5% | -68* | ?
Cc1cc(C(=O)CN2C(=O)NC3(CCCCC3)C2=O)c(C)n1-c1ccc2c(c1)OCO2 | 24µM* | 4% | -1%[46.1 µM] | ? | -17 | 3%
Cc1ccc(NS(=O)(=O)c2c(C(=O)N3CCCCCC3)c(C)n(C)c2C)cc1F | . | -7% | . | 11% | . | .
COc1c(Cl)cc(C(=O)NN)cc1Cl | -21% | 1% | -3% | 6% | 5 | -26%
COc1cc(OC)c(OC)cc1CNCCCSc1nnnn1C | . | 5% | . | 8% | . | .
CC(=O)Oc1ccc(-c2cc3c(OC(C)=O)cc(OC(C)=O)cc3oc2=O)cc1 | -13% | -4% | 2% | 10% | -56* | -16%
CC(C)(C)c1ccc(C(=O)NCC(c2cccs2)S(=O)(=O)c2ccc(F)cc2)cc1 (configuration not stated) | . | 0% | . | 13% | . | .
COc1ccccc1C(=O)Nc1ccccc1OCc1cc(=O)n2c(C)csc2n1 | . | -2% | . | 1% | . | .
COc1ccc(N2CCN(CC(=O)NCc3ccc(Cl)cc3)CC2)cc1 | 15µM* | -2% | . | -11% | -5 | 8%
CCOC(=O)CN1C(=O)S/C(=C/c2ccc(N3CCCCC3)o2)C1=O | 73% | 2% | -13% | -14% | -4 | -1%
Cc1cc(C(=O)N/N=C2/CC(C)CC(C)(C)C2)c(C)o1 (configuration not stated) | 21µM* | 21% | 3% | -29% | -2 | -3%
SMILES | PLK1 PBD block | FEN1 inhibitor | TCR act | VDR inh | PI5P4Ka inh | WRN helicase inh
COc1ccc2c(c1)C1=NN(/C(C)=C/C(C)=O)C(c3ccc(F)cc3)C1CC2 (configuration not stated) | 2% | -18% | -5%[46.1 µM] | ? | -12 | -26%
CCCCNC(=O)[C@@H]1CC=C[C@@H]2CCN(Cc3ccc(OC)c(OC)c3)C(=O)[C@@H]21 | . | 8% | . | . | . | .
COc1cc(OC)c2c(c1C(CCN1CCN(c3ccccc3)CC1)c1ccc(N(C)C)cc1)OC(=O)CC2c1ccc(N(C)C)cc1 (configuration not stated) | . | 6% | . | -6% | . | .
Cc1cc2nc3c(nc2cc1C)C(O)=C3O | 8.4µM* | 14% | -2% | -20% | -18 | -4%
CC(=O)Nc1cccc2cc(S(=O)(=O)O)ccc12 | -9% | . | . | . | -13 | -1%[57.1 µM]
CCc1cc2c(cc3c(=O)n(CC(=O)N4CCN(C)CC4)ncn32)s1 | 21µM* | -11% | -4% | ? | -9 | 15%
O=c1[nH]c(/C=C\c2cccc(O)c2)nc(O)c1[N+](=O)[O-] | 4% | 10% | -7% | -8% | -81* | -12%
C=C(C(C)=O)C(O)c1cccc(OC)c1 (configuration not stated) | . | . | . | 8% | . | .
COc1ccc(NC(=O)/C(=C\c2cccs2)NC(=O)c2ccco2)cc1 | 21µM* | -1% | 4% | -11% | -22 | 9%
C=C1C(=O)CC2=C1[C@](Cc1ccc(F)cc1)(C(=O)OC)N(C(=O)c1ccccc1)C2 | -12% | . | . | . | -2 | -8%
COc1cc(NC(=O)CN2C(=O)COc3ccc(S(=O)(=O)NC4CCCC4)cc32)cc(OC)c1 | . | 6% | . | -1% | . | .
N#C/C(=C\c1ccc(O)c(O)c1)C(=O)N1CCc2ccccc21 | 6% | ? | -2% | 0% | -19 | 18µM*
O=C(NC1CCCC1)C(=O)N(Cc1cccnc1)C(C(=O)NC1CCCC1)c1ccco1 (configuration not stated) | 3% | -14% | -7% | 12% | -5 | 2%
COc1ccc(NC(=S)Nc2ccc3nsnc3c2)cc1 | 13µM* | ? | 8%[46.1 µM] | 89µM* | -19 | ?
O=C(Nc1ccc(Cl)cc1C(=O)O)c1ccc2c(c1)C(=O)N(Cc1ccco1)C2=O | 27µM* | ? | 1%[46.1 µM] | ? | -75* | -30%[57.1 µM]
Nc1ccc2c(c1)C(=O)N(c1cccc3ccccc13)C2=O | -10% | -4% | . | 18% | -6 | -1%
CCOC(=O)C(=O)Nc1nnc2n1CCS2 | . | -18% | . | -11% | . | .
Cc1cc(C)c2nc(N3CCCN(C(=O)c4ccco4)CC3)c(C#N)cc2c1 | ? | -21% | -5% | 79µM* | ? | -32%
COc1cccc2c1N(C)C(=O)CC21C=CC(=O)C=C1 | . | -6% | . | 41% | . | .
O=Cc1sc(=O)n(Cc2cccc(C(=O)O)c2)c1Cl | 30µM* | 11% | -5% | 79µM* | -26 | -26%
NCC(=O)c1c[nH]c2ccccc12 | . | 0% | . | . | . | .
Cc1ccc(S(=O)(=O)N(CC(=O)NCc2ccncc2)C2CCCCC2)cc1 | 2.7µM* | 4% | -1% | ? | ? | 4%

Assay outcomes (PubChem)
